Results filed as inconclusive are left out. Values without a mark were called inactive. Calls follow the shape of the dose curve; as a rule, active = well fitted curve in the direction sought with a large enough effect; inconclusive = small, poorly fitted or top-dose-only effect, or effect the other way, or another doubt; inactive = no such curve, though single readings can be large or run the other way.

Chain of Alpha-galactosidase A (Homo sapiens) (P06280 32-429 limits assumed): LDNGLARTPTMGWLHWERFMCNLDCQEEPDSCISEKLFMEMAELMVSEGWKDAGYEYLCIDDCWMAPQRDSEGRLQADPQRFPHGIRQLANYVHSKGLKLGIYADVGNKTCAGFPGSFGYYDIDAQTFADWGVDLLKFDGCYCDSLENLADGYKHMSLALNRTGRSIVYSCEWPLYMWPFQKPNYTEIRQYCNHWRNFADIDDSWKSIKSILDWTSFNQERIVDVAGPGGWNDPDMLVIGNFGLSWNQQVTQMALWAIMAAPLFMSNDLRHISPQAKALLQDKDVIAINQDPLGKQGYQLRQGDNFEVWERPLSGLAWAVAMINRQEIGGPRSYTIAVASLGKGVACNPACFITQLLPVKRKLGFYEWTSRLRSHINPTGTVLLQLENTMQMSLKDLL

In this assay the target is Alpha-galactosidase A (Homo sapiens) (UniProt P06280). The assay is described as follows: Confirmation of Inhibitors of Human alpha-Galactosidase Using Spleen Homogenate. Also: 0% is about no effect. Particulars: alpha-galactosidase enzyme activity; series mostly up to 56.2 µM; activity change: at the top concentration. In a few lines:
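AC50 values come from Hill-equation fits of normalised 4-methylumbelliferone fluorescence (365/440 nm, read after NaOH/glycine stop). Enzyme source: spleen homogenate; substrate 1 mM final; pH 5.0 citrate buffer; 40 min at 37C; compound titration 0.5 nM–58 uM.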
On to `Cc1ccc(CNc2ccc(N3CCOCC3)cc2)cc1`, for which the “activity change” value is -4.12%.

With `Cc1cc(C)nc(SCc2cc(=O)c(OC(=O)c3ccco3)co2)n1`, the “activity change” value is 2.16% [at 23.6 µM].

For the molecule `CN1CC=C2C(C#N)=C(N)C(C#N)(C#N)[C@H](c3cccc(Cl)c3)C2C1` (some centres undefined), the “activity change” value was -3.22% [at 23.6 µM].

With `CN(C)CC/C=C1/c2ccccc2Sc2c(O)cc(Cl)cc21`, the “activity change” value was -10.2%.

For `COc1cccc(S(=O)(=O)N2CCOCC2)c1`, the “activity change” value was 9.2%.

In the case of `O=C(COc1ccc2ccccc2c1)N1CCN(C(=O)c2ccco2)CC1`, the “activity change” value was 8.9% [at 23.6 µM].

Take `O=S(=O)(c1ccccc1Br)N1CCOCC1`: the “activity change” value is 8.81%.

As to `O=S(=O)(c1ccccc1Cl)N1CCOCC1`, the “activity change” value was 3.86%.

Regarding `CCNc1sc(C(=O)c2cccs2)c(N)c1-c1nc2ccccc2s1`, the “activity change” value is 5.31%.

As for `Nc1nc(C2CC2)c(Sc2sc(N)nc2C2CC2)s1`, the “activity change” value was -1.12%.

As for `C=C(C)CC(NCc1ccco1)c1ccc(OC)cc1` (centres undefined), the “activity change” value was 3%.

With `O=S(=O)(c1ccccc1)N1CCN(Cc2ccccc2)CC1`, the “activity change” value is -2.74%.

In the case of `CC(C)Cn1c(SCC(=O)N2CCCCC2)nc2ccccc2c1=O`, the “activity change” value was 2.74% [at 23.6 µM].

Consider `Cc1ccc(S(=O)(=O)N2CCN(CC(=O)N/N=C\c3ccccn3)CC2)cc1`, for which the “activity change” value is 10.8%.

`Cc1ccc(-c2cc(C(=O)N3CCN(S(=O)(=O)c4ccc(Br)s4)CC3)[nH]n2)c(C)c1`: the “activity change” value is 1.71%.

For `COc1cc(C2C(C(=O)c3ccco3)=C(O)C(=O)N2CC2CCCO2)ccc1O` (centres undefined), the “activity change” value is -5.75%.

Take `O=c1oc2ccc3ccccc3c2cc1-c1nc(CCCBr)cs1`: the “activity change” value is -0.995%.

On to `O=C1c2ccccc2NC(c2cccnc2)N1c1ccccc1F` (centres undefined), for which the “activity change” value was 10.3% [at 23.6 µM].

Take `NC(=O)NN=C1c2cc(S(=O)(=O)N3CCOCC3)ccc2-c2ccc(S(=O)(=O)N3CCOCC3)cc21`: the “activity change” value was 8.14%.

These data come from PubChem BioAssay AID2108 (National Center for Advancing Translational Sciences (NCATS), 2009).
